Assay results taken from PubChem BioAssay (NCI).
This is part of a sample that, as a whole, favours compounds with a hit. Of some 79,000 tested, about 15% had one in any assay. Unmarked numbers belong to inactive results. The source made the active and inactive calls. No stated cut-off is given here; in the data, active means growth inhibition above about 70%; inactive means the rest.

Test: NCI Yeast Anticancer Drug Screen. Data for the rad52 strain (AID 147);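 further: 0% = growth of vehicle-treated control cultures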
Settings: S. cerevisiae rad52 mutant growth inhibition, stronger effect = higher value
Method: Growth inhibition of yeast strains with defined genetic alterations is measured as a screen for potential anti-cancer activity. Selected strains with alterations in DNA damage repair or cell cycle control were exposed to compounds and growth inhibition was measured relative to vehicle treated controls. The strain used in this assay is rad52

For CC[C@@]1(OC(=O)CCC(=O)O)C(=O)OCc2c1cc1n(c2=O)Cc2cc3ccccc3nc2-1, the growth inhibition (at 1.2 µM) was 78% (active), the growth inhibition (at 3.7 µM) was 87% (active) and the growth inhibition (at 11.0 µM) was 92% (active). The growth inhibition (at 33.0 µM) was 95% (active) and the growth inhibition (at 100.0 µM) was 94% (active).
With O=C1CSC(=S)N1Cc1ccc(Cl)cc1Cl the growth inhibition (at 1.2 µM) was -4%, the growth inhibition (at 3.7 µM) was 8% and the growth inhibition (at 11.0 µM) was 98% (active). For the same compound, the growth inhibition (at 33.0 µM) was 99% (active) and the growth inhibition (at 100.0 µM) was 98% (active).
Compound O=C1CC(=O)N(C2CCCCC2)C(=O)N1c1ccccc1S(=O)(=O)Oc1ccccc1 has a growth inhibition (at 1.2 µM) of 1%, a growth inhibition (at 3.7 µM) of 3% and a growth inhibition (at 11.0 µM) of 4%. It also gave a growth inhibition (at 33.0 µM) of 24% and a growth inhibition (at 100.0 µM) of 64%.
With COc1ccc(N)c2c1C(=O)c1ccccc1C2=O the growth inhibition (at 1.2 µM) was 6%, the growth inhibition (at 3.7 µM) was 11% and the growth inhibition (at 11.0 µM) was 46%. For the same compound, the growth inhibition (at 33.0 µM) was 90% (active) and the growth inhibition (at 100.0 µM) was 96% (active).
NC(=O)N1c2ccccc2C=Cc2ccccc21 showed a growth inhibition (at 1.2 µM) of -35%, a growth inhibition (at 3.7 µM) of -36% and a growth inhibition (at 11.0 µM) of -38%. It also gave a growth inhibition (at 33.0 µM) of -49% and a growth inhibition (at 100.0 µM) of -41%.
O=C1c2cccc3cc([N+](=O)[O-])cc(c23)C(=O)N1CCN1CCCC1 showed a growth inhibition (at 1.2 µM) of 33%, a growth inhibition (at 3.7 µM) of 61% and a growth inhibition (at 11.0 µM) of 63%. The growth inhibition (at 33.0 µM) was 90% (active) and the growth inhibition (at 100.0 µM) was 94% (active).
Nc1ccc2c(=S)c3ccccc3[nH]c2c1 showed a growth inhibition (at 1.2 µM) of 8%, a growth inhibition (at 3.7 µM) of 12% and a growth inhibition (at 11.0 µM) of 12%. For the same compound, the growth inhibition (at 33.0 µM) was 32% and the growth inhibition (at 100.0 µM) was 71% (active).
In the case of CCOC(=O)C1=C(C)NC(C)=C(C(=O)OCC)C1c1ccc(C)cc1, the growth inhibition (at 1.2 µM) is reported as 27%, the growth inhibition (at 3.7 µM) is reported as 43% and the growth inhibition (at 11.0 µM) is reported as 64%. For the same compound, the growth inhibition (at 33.0 µM) was 97% (active) and the growth inhibition (at 100.0 µM) was 95% (active).
